Experimental data from PubChem BioAssay.
Active and inactive are the calls of the source.

What was measured:
Albumin (Bos taurus) = Albumin (Bos taurus) (UniProt P02769); test: bovine serum albumin binders on microarray, profiling panel, artefact control for SMM control protein annotation, biochemical, small-molecule microarray, Alexa647 label, 635/667 nm fluorescence (AID 1118); conditions: BSA-A647 binding, fluorescence 635 nm, higher = more signal;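 note: score merges 667 nm emission intensity and signal-to-noise per printed compound spot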
[1] = small-molecule microarray binders of probe aXIP, primary screen, biochemical, NeuroSMM set, 635/667 nm fluorescence (AID 1119); conditions: higher = more signal, called active from +8 up or from −8 down;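 note: probe is the protein aXip251-270 applied at 1 µg/mL to compound-printed slides; binding of probe to printed compounds measured as 667 nm fluorescence plus signal to noise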
[2] = small-molecule binders of probe aNOTCH3, primary screen, biochemical, small-molecule microarray, 635/667 nm fluorescence (AID 1120); conditions: higher = more signal;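 note: probe is a biotin-tagged antibody raised against NOTCH3 rather than NOTCH3 protein; score merges spot fluorescence near 667 nm with spot signal to noise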
[3] = small-molecule binders of probe aNOTCH2, primary screen, biochemical, small-molecule microarray, 635/667 nm fluorescence (AID 1121); conditions: higher = more signal;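 note: score merges feature fluorescence read at 667 nm with its signal to noise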
[4] = target: Carbonic anhydrase 2 (Homo sapiens) (UniProt P00918); test: CAII small-molecule binders, profiling panel, biochemical, small-molecule microarray, Alexa647-labelled CAII (AID 1122); conditions: CAII-A647 binding fluorescence, higher = more signal
[5] = COS7 lysate on small-molecule microarray, probe aHis, 635 nm (AID 1123); conditions: COS7 cell lysate, fluorescence, higher = more signal;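 note: z-score combines 667nm fluorescence intensity with signal-to-noise per printed compound spot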
[6] = compound binding in COS7 lysate, probe aLAP1, primary screen, cell lysate, small-molecule microarray (AID 1124); conditions: probe aLAP1, fluorescence, higher = more signal;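 note: lysate comes from COS7 cells expressing LAP1 and is applied at 0.3 µg/mL; score merges spot fluorescence near 667 nm with signal-to-noise over triplicate slides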
Sam68 (KHDRBS1) = test: Sam68 small-molecule binders, primary screen, biochemical, small-molecule microarray, 635 nm fluorescence (AID 1125); conditions: small-molecule microarray binding, higher = more signal;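 note: score merges 667 nm channel intensity with signal to noise over triplicate slides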
[7] = system: Chordin-like protein 2 (CHRDL2); test: CHRDL2 small-molecule binders, primary screen, biochemical, small-molecule microarray, 635 nm fluorescence (AID 1126); conditions: small-molecule microarray binding, fluorescence 635 nm; higher = more signal;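 note: printed compound slides probed with Chrdl2 protein at 4 µg/mL for 1 h at 4 C; score merges 667 nm emission intensity with signal to noise over three replicate slides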
[8] = target: Concanavalin-A (Canavalia ensiformis) (UniProt P02866); test: ConA small-molecule binders, primary screen, artefact control for SMM control protein annotation, biochemical, small-molecule microarray, Alexa647 label, 635 nm (AID 1127); conditions: ConA-A647 binding fluorescence, higher = more signal;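 note: z combines 667 nm emission intensity with signal-to-noise across three replicate slides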
Concanavalin-A (Canavalia ensiformis), sequence (P02866 whole entry, looked up): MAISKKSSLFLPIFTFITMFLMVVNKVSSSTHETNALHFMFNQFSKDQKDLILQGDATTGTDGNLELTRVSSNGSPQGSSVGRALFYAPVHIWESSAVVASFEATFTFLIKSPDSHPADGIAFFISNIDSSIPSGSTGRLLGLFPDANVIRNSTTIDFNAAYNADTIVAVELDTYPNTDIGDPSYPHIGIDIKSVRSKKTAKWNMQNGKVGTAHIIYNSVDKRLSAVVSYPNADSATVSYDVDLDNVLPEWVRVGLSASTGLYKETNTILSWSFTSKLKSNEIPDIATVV

Albumin (Bos taurus), sequence (P02769 whole entry, looked up): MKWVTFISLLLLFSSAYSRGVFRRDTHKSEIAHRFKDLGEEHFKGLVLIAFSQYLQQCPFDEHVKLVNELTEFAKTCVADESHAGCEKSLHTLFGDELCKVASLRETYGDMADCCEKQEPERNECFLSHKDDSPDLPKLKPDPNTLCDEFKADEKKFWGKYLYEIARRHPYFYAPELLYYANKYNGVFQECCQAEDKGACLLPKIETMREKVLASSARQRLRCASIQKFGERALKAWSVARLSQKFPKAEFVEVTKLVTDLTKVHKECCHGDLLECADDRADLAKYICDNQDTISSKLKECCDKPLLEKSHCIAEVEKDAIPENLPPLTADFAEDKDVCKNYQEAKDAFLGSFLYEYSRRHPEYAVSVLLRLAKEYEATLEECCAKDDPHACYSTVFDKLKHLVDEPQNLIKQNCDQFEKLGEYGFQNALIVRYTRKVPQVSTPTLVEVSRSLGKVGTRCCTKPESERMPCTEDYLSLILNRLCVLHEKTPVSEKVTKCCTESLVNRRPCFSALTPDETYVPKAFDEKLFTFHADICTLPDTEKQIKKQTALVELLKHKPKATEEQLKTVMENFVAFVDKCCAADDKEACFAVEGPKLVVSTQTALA

SMILES | composite z-score (Albumin (Bos taurus)) | composite Z-score [1] | composite z-score [2] | composite z-score [3] | composite z-score [4] | composite z-score [5] | composite z-score [6] | composite z-score (Sam68 (KHDRBS1)) | composite z-score [7] | composite z-score [8]
CN1C(=O)C2C=CC(C(O)c3cccc(O)c3)N(Nc3ccccc3)C2C1=O (stereo not given) | 0.976 | 0.501 (inactive) | 0.17 | -0.14 | 0.552 | 0.247 | -0.279 | -0.172 | -0.246 | 0.312
CCCCN1CC=CC23O[C@@H]4/C=C\CCC(C)OC(=O)C4[C@H]2C(=O)N(C(CO)C(C)C)[C@@H]3C1=O (stereo not given in full) | 0.751 | 0.443 (inactive) | -0.126 | -0.12 | 0.815 | -0.407 | 1.13 | -0.468 | 0.212 | -0.409
CCOC(=O)C[C@H]1[C@H](OC(=O)c2cc3ccccc3oc2=O)[C@@H](NC(=O)c2ccc(-c3ccccc3)cc2)c2cc(OCCCO)ccc2N1C(=O)c1ccccc1 | 0.551 | -0.0549 (inactive) | 0.242 | -0.0971 | 0.274 | 0.716 | -0.0433 | 1.32 | 0.475 | 0.858
C=CCOC(=O)[C@H]1[C@@H]2C(=O)O[C@@H](c3ccccc3)[C@@H](c3ccccc3)N2[C@@H](c2ccc(OCCOC(=O)[C@@H]3C[C@@H]4C(=O)N[C@@H](CCCCN(C)C)C(=O)N4[C@@H]3c3ccc(O)cc3)cc2)[C@]12C(=O)Nc1ccccc12 | -0.568 | 0.685 (inactive) | 0.137 | 0.0002 | 0.297 | 2.58 | 0.949 | 1.31 | 1.44 | 1.14
COc1cc2c(cc1O)C(C)N(Cc1ccc([N+](=O)[O-])o1)CC2 (stereo not given) | 0.831 | 0.0948 (inactive) | 0.348 | 0.0746 | 0.512 | 0.68 | 1.57 | 1.33 | -0.622 | 1.17
O=C1O[C@@H](c2ccccc2)[C@@H](c2ccccc2)N2[C@@H](c3ccc(O)cc3)[C@]3(C(=O)Nc4ccc(C#CC5=CCCCC5)cc43)[C@@H](C(=O)NC[C@H](O)c3ccccc3)[C@H]12 | 0.375 | 0.486 (inactive) | 0.274 | 0.0556 | 0.401 | 2.1 | 0.553 | 1.31 | 1.13 | 1.05
CCCC[C@@H](O)C1=C(COc2ccccc2)C[C@H]2C(=O)N(C)C(=O)[C@H]2[C@H]1CO | -0.261 | -0.191 (inactive) | -0.201 | -0.173 | -0.482 | -0.61 | -0.357 | -0.501 | 0.103 | -0.425
CCCCCCCCCCC(O)C1C=CC2C(=O)N(C)C(=O)C2N1Nc1ccc([N+](=O)[O-])cc1[N+](=O)[O-] (stereo not given) | 0.884 | 0.423 (inactive) | 0.0668 | 0.0807 | 0.589 | 2.32 | 0.141 | 1.11 | -0.0731 | 1.14
[N-]=[N+]=NCc1ccccc1C[C@@]1(C(=O)N2CCCCC2)N=C(c2ccc(OCCCO)cc2)O[C@@H]1c1ccccc1 | 0.901 | 0.269 (inactive) | -0.102 | -0.299 | 0.606 | 1.28 | -0.0762 | 1.07 | -1.27 | 0.64
CCOC(=O)[C@H]1[C@@H]2C(=O)N3CCC[C@H]3[C@H](O[Si](C(C)C)(C(C)C)C(C)C)[C@H]2C=C2CCN(S(=O)(=O)c3ccc(C)cc3)C[C@H]21 | 0.603 | 0.156 (inactive) | 0.0208 | -0.112 | 0.481 | 1.15 | 0.171 | 1.3 | 0.484 | 1.12
O=C1O[C@H](c2ccccc2)[C@H](c2ccccc2)N2[C@H]1[C@@H](C(=O)Nc1nc3ccccc3s1)[C@]1(C(=O)Nc3ccc(C#CCCO)cc31)[C@H]2c1ccc(O)cc1 | 0.497 | -0.0959 (inactive) | 0.199 | -0.156 | 0.5 | 1.75 | 0.278 | 1.02 | 0.172 | 1.16
CCOC(=O)C[C@H]1[C@H](OC(=O)c2cc3ccccc3oc2=O)[C@@H](NC(=O)c2ccc(-c3ccccc3)cc2)c2cc(OCCCO)ccc2N1C(=O)c1ccc2ccccc2n1 | 0.111 | 0.6 (inactive) | 0.0864 | -0.147 | 0.4 | 0.837 | 0.205 | 1.32 | 0.492 | 0.708
CC=CC(O)C1C=CC2C(=O)N(c3ccccc3)C(=O)C2N1Nc1ccccc1F (stereo not given) | 0.245 | 1.48 (inactive) | 0.541 | 0.468 | 0.74 | 2.08 | 0.412 | 0.338 | 0.295 | 0.0905
Cc1cc(C)cc(N2C(=O)CSC2c2cccc([N+](=O)[O-])c2)c1 (stereo not given) | 0.892 | 0.027 (inactive) | -0.0023 | -0.124 | 0.621 | 1.94 | 0.798 | 1.3 | 0.052 | 1.19
COCCOC(=O)N1C(=O)[C@@]2(c3cc(C#Cc4ccc(OC)cc4)ccc31)[C@H](c1ccccc1OCCO)N1[C@H](c3ccccc3)[C@H](c3ccccc3)OC(=O)[C@H]1[C@@H]2C(=O)N1CCCCCCC1 | 0.164 | 6.24 (inactive) | 1.81 | 0.956 | 0.934 | 2.08 | 0.512 | 0.484 | 1.43 | 0.908
O=C1OCCC/C=C\[C@H]2OC34C=CCN(CCN5CCOCC5)C(=O)[C@H]3N(CCCCCCO)C(=O)[C@@H]4C12 (stereo not given in full) | 0.719 | 1.02 (inactive) | -0.0947 | -0.144 | 0.867 | 0.817 | 1.57 | 0.184 | -0.394 | -0.324
C=CC1c2cc(O)c(OC)cc2CCN1Cc1cc2c(cc1Br)OCO2 (stereo not given) | -0.956 | 0.577 (inactive) | -0.0152 | -0.0891 | 0.823 | 1.99 | 1.25 | 0.342 | 0.775 | 0.142

SMILES | composite z-score (Albumin (Bos taurus)) | composite Z-score [1] | composite z-score [2] | composite z-score [3] | composite z-score [4] | composite z-score [5] | composite z-score [6] | composite z-score (Sam68 (KHDRBS1)) | composite z-score [7] | composite z-score [8]
CC(CO)N1C(=O)[C@@H]2[C@H]3C(=O)OCC=C[C@H]3OC23C=CCN(CCN2CCOCC2)C(=O)[C@@H]13 (stereo not given in full) | 0.138 | -0.0888 (inactive) | -0.152 | -0.117 | 0.302 | -1.05 | -0.586 | -0.0161 | -0.235 | -0.22
C=CCC(OC(C)=O)[C@@H]1[C@@H](N(Cc2ccc(-c3ccccc3)cc2)C(=O)Cc2ccc(F)cc2)c2cc(OCCCO)ccc2N1C(=O)Cc1ccc(OC)cc1 (stereo not given in full) | -0.0495 | -0.101 (inactive) | -0.0817 | -0.141 | 0.207 | 0.377 | 0.0514 | -0.274 | -0.0031 | 0.774
COC(=O)[C@@]1(Cc2ccc(OC)cc2)[C@H]2c3cc(C(=O)N4CCCC4)n(Cc4cccc5ccccc45)c3C[C@H]2CN1C(=O)c1ccccc1 | 1.02 | -0.115 (inactive) | 0.137 | 0.377 | 0.757 | 2.55 | 0.592 | 0.462 | -0.133 | 0.686
CC(C)N1CC=CC23O[C@@H]4C=CCOC(=O)[C@@H]4[C@H]2C(=O)N(CCCO)[C@@H]3C1=O (stereo not given in full) | 1.05 | 2.17 (inactive) | -0.145 | -0.118 | 0.863 | 2.76 | 0.633 | 0.234 | -0.73 | 0.234
COC(=O)c1c2oc(c1C(=O)OC)C(=O)N(Cc1ccccc1)Cc1cn(nn1)C[C@H](Cc1ccccc1)NC(=O)N[C@H](CO)CC2 | 0.784 | 0.535 (inactive) | -0.0918 | -0.14 | 0.778 | 0.87 | 0.487 | 0.636 | 0.369 | 0.861
COc1ccc(CCNC(=O)[C@@]2(Sc3ccc(C)cc3)CC(=O)N(C3Cc4ccccc4C3)[C@@H]2c2ccc(CO)cc2)cc1 | 0.575 | -0.413 (inactive) | 0.0522 | 0.0407 | 0.274 | 1.23 | 0.661 | 1.3 | 1.5 | 1.14
CC(C)C(=C=CC[C@H](O)c1ccc(OCCO)cc1)C[C@H](O)c1ccccn1 | 0.449 | 0.168 (inactive) | -0.0044 | -0.13 | 0.513 | 0.619 | 0.864 | 1.19 | -0.237 | -0.057
COc1ccc(-c2nc(-c3ccccc3)c3c(c2C)CO[Si]3(C(C)C)C(C)C)cn1 | -0.475 | 0.428 (inactive) | -0.126 | -0.0921 | 0.0924 | 0.583 | -0.209 | 0.152 | 0.151 | -0.209
C=C(C)[C@@H]1CC=C(C(O)C2C=CC3C(=O)N(c4ccccc4)C(=O)C3N2Nc2ccccc2F)CC1 (stereo not given in full) | 0.956 | 0.117 (inactive) | 0.466 | -0.0467 | 0.747 | 3.08 | -0.102 | 1.34 | 0.0095 | 1.13
COCCOC(=O)N1C(=O)[C@@]2(c3cc(C#CCNC(N)=O)ccc31)[C@H](C(=O)N1CCc3cc(OC)c(OC)cc3C1)[C@H]1C(=O)O[C@H](c3ccccc3)[C@H](c3ccccc3)N1[C@@H]2c1ccccc1OCCO | 0.577 | -0.0476 (inactive) | 0.123 | -0.126 | 0.577 | 1.33 | 0.383 | 1.29 | 0.855 | 0.794
O=C1c2ccccc2[C@](Cc2ccccc2I)(C(=O)NCC(F)(F)F)[C@H](c2ccc(CO)cc2)N1C1CCCCC1 | 0.689 | 0.328 (inactive) | -0.0026 | -0.0956 | 0.729 | 2.31 | 0.326 | 1.31 | 0.227 | 1.16
COCC1=C2[C@@H](CCc3ccccc3)OB(O)C[C@@H]2[C@@H]2C(=O)C=CC(=O)[C@@H]2C1 | 0.739 | -0.228 (inactive) | 0.334 | -0.12 | 0.295 | 0.883 | 0.481 | 1.31 | 0.0197 | 1.02
CC(C)C(CO)N1C(=O)[C@@H]2C3C(=O)OCCC/C=C\[C@H]3OC23C=CCN(C(C)(C)C)C(=O)[C@@H]13 (stereo not given in full) | -0.632 | -0.115 (inactive) | -0.304 | -0.156 | 0.815 | -0.12 | -0.281 | -0.142 | -0.438 | -1.47
COc1cccc(/C=C/C=O)c1 | 0.865 | -0.245 (inactive) | 0.147 | 0.142 | -0.124 | 0.155 | -0.12 | -0.146 | 0.552 | -0.52
CCOC(=O)C1=CC[C@@H](c2ccc(OCc3ccccc3)c(OC)c2)N(S(=O)(=O)c2ccc(C)cc2)[C@H]1c1ccc(SC)cc1 | 0.783 | 0.207 (inactive) | 0.386 | 0.202 | 0.625 | 2.53 | 0.157 | 1.31 | 0.525 | 0.806
COC(=O)[C@@]1(Cc2ccccc2)[C@H]2c3cc(C(=O)N(C)C)n(Cc4c(CO)[nH]cc(C)c4=O)c3C[C@H]2CN1C(=O)c1ccccc1 | 0.96 | 0.546 (inactive) | 0.163 | -0.0351 | 0.777 | 1.35 | -0.056 | 0.432 | -0.26 | 0.295
